# According to PubChem BioAssay AID651871 (Sanford-Burnham Center for Chemical Genomics, 2012):
# Several values for one entry are separate records, joined by “and”; a condition that tells them apart may be missing. Identical values can stand only once.
# Test system: HL-1
# Test: cardiomyocyte survival under oxidative or metabolic stress – cell-based, panel, H9c2 and HL-1, ATP luminescence, set 2, SAR follow-up (AID 651871);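 also: cells exposed to stressor for 2 h before ATP readout; reference of the scale not given here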
# Conditions: H9c2/HL-1 cardiomyocytes, 2-deoxyglucose stress, with 2-deoxyglucose, run 3, at 79 µM (top of the series)
row,Compound,activity (protection/inhibition)
1,COc1ccc2nc(-c3cc(OC)c(OC)c(OC)c3)cc(C(=O)NCC(=O)Nc3ccc(C(C)=O)cc3)c2c1,38.8%
2,CCOC(=O)c1cccc(NC(=O)CNC(=O)c2cc(-c3cc(OC)c(OC)c(OC)c3)nc3ccccc23)c1,95.7%
3,COc1ccc2c(c1OC)C(=O)N1c3ccccc3C(=O)N(Cc3cccc(Cl)c3Cl)C21 (stereo not drawn),35.1% and -7.14%
